# Test results published in PubChem BioAssay (EPA / NIEHS).
# Inconclusive results are not listed. Calls of active or inactive are those of the source. Rule for the calls: active = hit-call score of the fitted dose curve at least 0.9, where 1 is the maximum; inconclusive = response in the unintended direction; inactive = score below 0.9.
# Target: guinea pig Serotonin, 5-Hydroxytryptamine Receptor 4 (5HT4), HTR4 (gene 100135548) (UniProt O70528)
# Experiment: NVS_GPCR_g5HT4: NovaScreen (NVS) G Protein-Coupled Receptor Assay for guinea pig Serotonin, 5-Hydroxytryptamine Receptor 4 (5HT4) (AID 2283294)
# Experimental: NVS_GPCR_g5HT4 is a biochemical, single-readout assay that uses extracted gene-proteins from Guinea pig striatal membranes in a tissue-based cell-free assay. Measurements were taken 1 hour after chemical dosing in a 48-well plate.NVS_GPCR_g5HT4 is one of one assay component(s) measured or calculated from the NVS_GPCR_g5HT4 assay. It is designed to make measurements of radioligand binding, a form of binding reporter, as detected with scintillation counting signals by Filter-based radiodetection technology.Data from the assay component NVS_GPCR_g5HT4 was analyzed into 1 assay endpoint. This assay endpoint, NVS_GPCR_g5HT4, was analyzed in the positive analysis fitting direction relative to DMSO as the negative control and baseline of activity. Using a type of binding reporter, loss-of-signal activity can be used to understand changes in the binding as they relate to the gene Htr4. Furthermore, this assay endpoint can be referred to as a primary readout, because the performed assay has only produced 1 assay endpoint. To generalize the intended target to other relatable targets, this assay endpoint is annotated to the gpcr intended target family, where the subfamily is rhodopsin-like receptor.
# Binding assays used specific radioligands (tritiated, iodinated) with non-radioactive competitive displacement ligands in agonist or antagonist protocols (as indicated) and various reference compounds and inhibitors to titrate specific binding to receptors and transporters. Most enzyme assays (CYPs, kinases, phosphatases, proteases, HDACs) used recombinant protein and specific substrates (fluorescence mostly, some colorimetric and radioactive) and inhibitors, followed by a biochemical separation of substrate and product. All assays for the biochemical HTS were initially run in duplicate at a single concentration (10 uM for CYP450 assays and 25 uM for all others). […] Each assay was run with positive and negative controls, and concurrent controls on every plate. The follow-up (secondary) screen tested active chemical-pairs in concentration series, as well as a few additional assays not tested in the primary screen, some selected negative inactives, and several cases re-run in the concentration series for confirmatory purposes.
# Sequence of guinea pig Serotonin, 5-Hydroxytryptamine Receptor 4 (5HT4), HTR4 (gene 100135548) (O70528 whole entry, looked up): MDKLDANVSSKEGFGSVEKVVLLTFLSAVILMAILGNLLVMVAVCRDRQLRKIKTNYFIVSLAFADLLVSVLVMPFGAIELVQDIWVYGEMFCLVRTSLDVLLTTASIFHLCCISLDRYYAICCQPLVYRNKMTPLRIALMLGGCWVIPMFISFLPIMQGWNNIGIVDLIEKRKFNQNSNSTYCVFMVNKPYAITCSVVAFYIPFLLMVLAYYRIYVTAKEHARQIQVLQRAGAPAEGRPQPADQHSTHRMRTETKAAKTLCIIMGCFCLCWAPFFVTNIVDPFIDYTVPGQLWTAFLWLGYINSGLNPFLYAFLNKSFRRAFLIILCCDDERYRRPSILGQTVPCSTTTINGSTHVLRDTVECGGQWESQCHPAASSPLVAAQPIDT
SMILES,outcome,AC50
CC(C)COC(=O)CCCCC(=O)OCC(C)C,inactive,–
CN(C)CCCN1c2ccccc2Sc2ccc(Cl)cc21,–,15.3 µM (active)
CCN(CC)CCOc1ccc(C(=C(Cl)c2ccccc2)c2ccccc2)cc1,–,11.4 µM (active)
COC(=O)[C@H]1[C@H]2C[C@@H]3c4[nH]c5cc(OC)ccc5c4CCN3C[C@H]2C[C@@H](OC(=O)c2cc(OC)c(OC)c(OC)c2)[C@@H]1OC,–,5.67 µM (active)
CSc1ccc(Oc2ccc(S(N)(=O)=O)cc2CN(C)C)cc1C,–,0.621 µM (active)
CC(C)c1cccc(C(C)C)c1,inactive,–
CC(=O)CC(c1ccccc1)c1c(O)c2ccccc2oc1=O (stereo unspecified),inactive,–
CCc1nc(N)nc(N)c1-c1ccc(Cl)cc1,–,4.48 µM (active)
O=C(O)c1[nH]n(-c2ccc(S(=O)(=O)O)cc2)c(=O)c1N=Nc1ccc(S(=O)(=O)O)cc1,–,15.9 µM (active)
COc1ccc(OC(F)(F)F)cc1CN[C@H]1CCCN[C@H]1c1ccccc1,–,12.2 µM (active)
CN(C)CCCN(C)CCCN(C)C,inactive,–
